PAX8 reporter: inhibitors of PAX8-driven TPO luciferase reporter, primary screen, RMG-I cells, single concentration. inhibition, % at 12.6 µM. SteadyGlo, 24 h. hit rate 1.2% among 360,000;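 active means mean replicate inhibition at least 60% with every replicate also reaching 60%; inconclusive means only one of the two criteria is met; inactive means mean below 60% and not all replicates reaching 60%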;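 further: luciferase light reporting Pax8 driven TPO promoter activity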
EWS-Fli block: EWS/Fli-driven NR0B1 reporter inhibitors, primary screen, A673 cells, NR0B1 luciferase, luminescence, MLPCN library; viability-normalised; inhibition, % at 12.6 µM; hit rate 0.67% among 350,000; AID 651661, 2012;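 active means mean inhibition of at least 50% after viability correction, with every replicate also passing that limit; inconclusive means mean reaches 50% but only one of two replicates passes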;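 further: firefly luciferase signal divided by Alamar Blue viability fluorescence both relative to DMSO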
GSIS activator: GLuc luminescence reporter in INS-1E cells, primary screen for activators of glucose-dependent secretion of insulin. INS-1E GLuc reporter insulin secretion, 2-3 h. activation, % at 16.6 µM. hit rate 0.61% among 370,000. AID 743287, 2014;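 active means lowest replicate activation of at least 40%, so every replicate reaches that level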
miR-122 sensor: miR-122 Renilla sensor signal increase in Huh7, primary screen, miR-122 inhibitor project, cell-based, single point, plate reader | Huh7 miR-122 Renilla luciferase sensor, 48 h; neutral wells = 0, positive control = 100 | hit rate 0.3% among 340,000 | activation (reporter increase), % at 12.5 µM;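 active means mean replicate activation score at least 90 and every replicate individually at or above 90; inconclusive means only one of the two criteria met; inactive means neither criterion met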;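 further: higher luciferase means less miR-122 activity so hits act as miR-122 inhibitors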
HIV Env fusion: inhibitors of HIV-1 Env-driven cell-cell fusion, primary screen, HeLa-JRFL effector, CEM21 target cells, luciferase; inhibition, % at 12.3 µM; hit rate 1.1% among 360,000; AID 651610, 2012;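 active means mean replicate inhibition score of at least 50 and every replicate individually at or above 50; inconclusive means only one of the two criteria met; inactive means mean below 50 and not all replicates reaching 50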
C2C12 statin: suppressors of statin myotoxicity in C2C12 myotubes, primary screen, cell-based, single point, plate reader; C2C12 myotubes + simvastatin, ATP luminescence, 48 h; scaled: DMSO 0, geranylgeraniol control 100; rescue of ATP level, % at 7.49 µM; hit rate 0.78% among 330,000; AID 602340, 2012;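 active means mean ATP rescue above about 67%, or every replicate alone reaching that limit, limit read from the data, passing the limit was not always enough; inconclusive means no clear call, values can overlap the other calls; inactive means mean under the limit and some replicate under it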;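 further: myotubes were challenged with 10 µM simvastatin during compound exposure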
Large screens that a line does not name were inactive; [ ] = another dose, or the depositor's remark. Most compounds without a hit are left out; they make up all but 3.1% or so of the library.

CCCCCCn1c2c(c(=N)c3c1CCC3)CCC2	HIV Env fusion 81 (no result: PAX8 reporter, EWS-Fli block)
COc1ccc(NS(=O)(=O)c2cccc(NC(=O)COc3ccccc3[N+](=O)[O-])c2)cc1	miR-122 sensor 145.8 (no result: PAX8 reporter)
CCOC1CCCC(n2cnc3c(=S)nc[nH]c32)O1 (configuration not stated)	PAX8 reporter 83
O=C(COc1ccc(Cl)cc1Cl)Nc1ccccn1	EWS-Fli block 60.3 (no result: PAX8 reporter, HIV Env fusion)
Cc1ccc(N(CN2CCCC2=O)C(=O)c2ccc(C)c(C)c2)cc1	C2C12 statin 113 (no result: EWS-Fli block)
C[C@H]1CN([C@@H](C)CO)C(=O)Cc2cc(NS(C)(=O)=O)ccc2O[C@@H]1CN(C)Cc1ccc(Cl)c(Cl)c1	none (no result: HIV Env fusion)
O=C(NCc1cn2ccsc2n1)c1cccc(C(F)(F)F)c1	none (no result: PAX8 reporter, EWS-Fli block, GSIS activator, HIV Env fusion)
c1ncc(-c2ccc(C3[C@@H]4CN(Cc5ccc6c(c5)OCO6)C[C@H]3N4)cc2)cn1 (some centres not stated)	none (no result: miR-122 sensor, HIV Env fusion, C2C12 statin)
COc1cc(S(=O)(=O)N2CCN(c3ccccc3F)CC2)ccc1Cl	C2C12 statin 78 (no result: PAX8 reporter, EWS-Fli block, GSIS activator)
C[C@@H]1CN([C@@H](C)CO)S(=O)(=O)c2ccc(C3=CCCCC3)cc2O[C@H]1CN(C)S(=O)(=O)c1ccc(F)cc1	none (no result: PAX8 reporter)
Cc1ccc(/C=N/NC(=O)c2n[nH]c3c2CCCC3)cc1	PAX8 reporter inconclusive (no result: C2C12 statin)
CCOCCOC(=O)c1[nH]c2c(c1C)C(=O)CC(c1cc(OC)c(OC)c(OC)c1)C2 (configuration not stated)	none
O=C(NC12CC3CC(CC(C3)C1)C2)c1ccc(Br)o1	none
O=C(C[C@H]1C=C[C@@H](NC(=O)Nc2ccccc2F)[C@@H](CO)O1)NCc1ccc(Cl)cc1	HIV Env fusion 72[16.7 µM] (no result: miR-122 sensor)
O=C(c1ccccc1)N1CCN(c2ncnc3sc4c(c23)CCC4)CC1	HIV Env fusion 87 (no result: EWS-Fli block, GSIS activator)
COc1cccc(C(=O)N2CCN(C(=O)c3cccc4ccccc34)CC2)c1OC	none (no result: PAX8 reporter, EWS-Fli block, HIV Env fusion)
CC1=CN2C(=N)/C(=C/c3ccc([N+](=O)[O-])o3)C(=O)N=C2S1	EWS-Fli block 56 (no result: miR-122 sensor, C2C12 statin)
O=C(Cc1ccncc1)N[C@@H]1CC[C@@H](CCn2cc(-c3ccccc3F)nn2)O[C@@H]1CO	none
COC(=O)C[C@H]1CC[C@@H]2[C@H](COC[C@H](O)CN2C(=O)Nc2cccc(F)c2)O1	none
Cc1cc(C)n2nc(C(=O)OCC(=O)N(CC(C)C)C3CCS(=O)(=O)C3)nc2n1 (configuration not stated)	C2C12 statin 96 (no result: PAX8 reporter)
Cc1ccnc(NCc2cc(C)ccc2O)c1	miR-122 sensor 211
COc1ccc(C(=O)C/C(=C\C(=O)c2ccc(C)cc2)c2ccccc2)cc1	HIV Env fusion 102.6 (no result: PAX8 reporter, EWS-Fli block, GSIS activator)
CN(C)CCCNC(=O)C[C@@H]1CC[C@@H]2[C@@H](COc3ccc(NC(=O)c4ccccc4F)cc3C(=O)N2C)O1	none (no result: HIV Env fusion)
Cc1cccc(N2CCN(C(=O)c3cccn4c(=O)c5c(C)c(C)sc5nc34)CC2)c1C	GSIS activator 156 (no result: PAX8 reporter, EWS-Fli block, C2C12 statin)
CCCNC(=O)N1CC2(C1)[C@@H](c1ccccc1)[C@H](CO)N2C(=O)C1CCC1	none (no result: PAX8 reporter, miR-122 sensor, HIV Env fusion, C2C12 statin)
C[C@@H]1CN([C@H](C)CO)C(=O)c2cccc(NC(=O)C3CC3)c2O[C@@H]1CN(C)C(=O)Nc1ccc2c(c1)OCO2	none (no result: PAX8 reporter)
CCCCNC(=O)C1(C)CCCCCN1Cc1cc2ccccc2o1 (configuration not stated)	C2C12 statin 77
CC1(C)C(=O)Nc2ccccc2N1C(=O)COC(=O)c1cccnc1	HIV Env fusion 64
O=C(NC1CCC1)[C@H]1[C@H](CO)[C@H]2Cn3c(ccc(-c4ccccc4F)c3=O)[C@@H]1N2C(=O)CC1CC1	none (no result: PAX8 reporter, HIV Env fusion)
CC=Cc1ccc2n(c1=O)C[C@H]1[C@H](CO)[C@@H](C(=O)N3CCN(C)CC3)N(Cc3ccccc3F)[C@@H]21 (mixture of isomers)	none (no result: HIV Env fusion)
CCOc1cc(/C=C2\SC(=S)N(NS(=O)(=O)c3ccccc3)C2=O)ccc1O	none
CC1(C(=O)NCc2ccccc2)Cc2c(-c3ccccc3)ccnc2O1 (configuration not stated)	EWS-Fli block 59
COc1ccc(NC(=O)c2cc(CC(C)C)nc3ccccc23)cc1	HIV Env fusion 78 (no result: GSIS activator)
O=C(NC12CC3CC(CC(C3)C1)C2)c1ccc([N+](=O)[O-])o1	PAX8 reporter 98 (no result: miR-122 sensor)
N#C[C@@H]1[C@@H](c2ccc(C#Cc3ccccc3F)cc2)[C@@H](CO)N1C(=O)C1CCCCC1	none (no result: miR-122 sensor)
O=C(/C=C/c1cccc([N+](=O)[O-])c1)c1ccco1	EWS-Fli block 58 (no result: miR-122 sensor)
CCCNC(=O)N1CC2(CN(C(=O)CCC)C2)c2c(n(C)c3cc(OC)ccc23)[C@H]1CO	none (no result: PAX8 reporter, EWS-Fli block, miR-122 sensor, HIV Env fusion, C2C12 statin)
C[C@@H]1CCCCO[C@@H](CN(C)S(=O)(=O)c2ccc(Cl)cc2)[C@@H](C)CN([C@H](C)CO)C(=O)c2cc(NS(=O)(=O)c3ccc(Cl)cc3)ccc2O1	none (no result: C2C12 statin)
CCOC(=O)c1ccc(Nc2ncnc3ccc(C)cc23)cc1	GSIS activator 85 (no result: PAX8 reporter, EWS-Fli block, HIV Env fusion)
COc1ccc(CCNC(=O)c2cnc3scc(C)n3c2=O)cc1OC	GSIS activator 61 (no result: C2C12 statin)
Cc1csc2ncc(C(=O)Nc3cccc(C(F)(F)F)c3)c(=O)n12	C2C12 statin 107 (no result: GSIS activator)
COc1ccc(C#Cc2ccc3c(c2)O[C@H](CN(C)C(=O)Nc2cccc(OC)c2)[C@H](C)CN([C@H](C)CO)S3(=O)=O)cc1	C2C12 statin 92 (no result: PAX8 reporter)
CN(C)c1ccc2c(c1)[C@@H]1C[C@H](CC(=O)NCc3ccc(Oc4ccccc4)cc3)O[C@@H](CO)[C@@H]1O2	none
Cc1ccc(NC(=O)Cc2cn(C)c3ccccc23)cc1F	miR-122 sensor 321
CCOc1ncccc1C(=O)N1CCN(c2cccc(C)c2C)CC1	PAX8 reporter 63, EWS-Fli block inconclusive (no result: miR-122 sensor, C2C12 statin)
COc1ccc(-c2ccc3c(c2)O[C@H](CN(C)C)[C@@H](C)CN([C@H](C)CO)S3(=O)=O)cc1	none (no result: PAX8 reporter)
Cc1noc(C)c1S(=O)(=O)NC(=O)C1(C)CCN1C(=O)C1(c2ccc(Cl)cc2)CCC1 (configuration not stated)	GSIS activator 55.3
C[C@@H]1CCCCO[C@@H](CN(C)S(=O)(=O)c2cn(C)cn2)[C@@H](C)CN([C@H](C)CO)C(=O)c2cc(NS(=O)(=O)c3ccccc3)ccc2O1	none (no result: C2C12 statin)
C[C@H](CO)N1C[C@H](C)[C@H](CN(C)S(C)(=O)=O)Oc2cc(C#Cc3ccccc3)ccc2S1(=O)=O	none

Compound activity from PubChem.
